Assay results reported in the supplement of paper PMC10338343.
± gives the standard deviation.

Test system: MILI (PIWIL2) piRISC loaded with L1MC piRNA (26 nt)
Assay: pre-steady-state target cleavage rate (min^-1); guide: L1MC piRNA 5'p-UAACUAAAUACUAUGCAAGCUGUAGG; MIWI and MILI are mouse PIWI proteins and EfPiwi is from a freshwater sponge; tags in brackets are library labels; higher = faster piRNA-guided slicing of the target
Details: auxiliary factor: 500 nM mouse GTSF1
Procedure: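 Cleave-'n-Seq: a library of target RNAs (target site embedded in constant flanks, ACAGCATTCCGCGTTAGTGATATCCG... 5' flank; DNA-blocked outside the site) at 0.1 nM was incubated with 1 nM active mouse MILI or MIWI piRISC (synthetic 5'-monophosphorylated piRNA guide) with or without 500 nM mouse GTSF1 at 33 °C for 1 min to 16 h. Uncleaved targets were sequenced and normalised to non-target controls, and the pooled three trials were fitted to a burst-and-steady-state model to give the pre-steady-state cleavage rate (min^-1; k3 is constrained to at most 1e-4). Sequence is the target site only; target names encode pairing extent (gX:gY) and contiguous / 1-mismatch / 2-mismatch / bulge geometry. Fits with R² ≤ 0 are excluded.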

Row | Sequence | pre-steady-state target cleavage rate
1 | UCCUGGUACAGCUUGCAAUGUAUUUACAAA | 0.00784 ± 0.0049
2 | UCCUGGAUGUCGAUGCAUAGUAUUUAGUUA [g2:g17:cont:t1A] | 0.124 ± 0.017
3 | UCCUGGUACUGCUUGCAUAGUUUUUAGUUA | 0.0403 ± 0.012
4 | UCCUGGAACAGCUAGCAUUGUAUUUAGUUA | 0.164 ± 0.013
5 | UCCUGGAUGAGCUUGCAUAGUAGUUUAGUUA | 0.115 ± 0.022
6 | UCCUCCUACAGCUUGCAUAGUAUUAUCAAA | 0.0973 ± 0.021
7 | UCCUGGAUGUCGAUGCAAAGUAUUUAGUUA | 0.00863 ± 0.0026
8 | UCCUCGUACUGCUUGCAUAGUAUUUAGUUA | 0.264 ± 0.0097
9 | UCCUGGAACAGCUUGCAUAGUAUUUAGUUU [g2:g23:cont:t1U] | 0.278 ± 0.02
10 | UCCUCCUACAGUCUUGCAUAGUAUUUAGUUA | 0.252 ± 0.018
11 | UCCUGGAUGAGCUUCCAUAGUAUUUAGUUA | 0.0222 ± 0.011
12 | UCCUGGAUCAGCUUGCAUAGUAUUGAGUUA | 0.227 ± 0.039
13 | UCCUGGAUGUCGAAGCAUAGUAUUCUAGUUA | 0.0193 ± 0.0065
14 | UCCUCCUAGUCCUUGCAUAGUAUUUAGUUA | 0.235 ± 0.018
15 | UCCUGGUACAGCUUGCAAAGUUUUUAGUUA | 0.0248 ± 0.0088
16 | UCCUGGUACACCUUGCAUAGUAUUUAGAAA | 0.13 ± 0.043
17 | UCCUGGAUGAGCAAGCAUAGUAUUUAGUAA | 0.123 ± 0.018
18 | UCCUCCUACAGCUUGCAUAGUAUUUUCUAA | 0.143 ± 0.028
19 | UCCUGGUACUGCUUGCAUAGUAUUUUGUUA | 0.0539 ± 0.019
20 | UCCUGGAUCAGCUAGCAUAGUUUUUAGUUA | 0.0366 ± 0.0073
21 | UCCUGGAUCAGCUUCCAUUGUAUUUAGUUA | 0.0508 ± 0.0093
22 | UCCUCCUACAGCUUGCAUAGUCAUUUAGUUA | 0.0182 ± 0.0076
23 | UCCUGGAUGUCGAAGCAUAGUAUUUUGUUA | 0.0221 ± 0.0061
24 | UCCUGCUACUGGUUGCAUAGUAUUUAGUUA | 0.251 ± 0.018

Same assay, conditions: auxiliary factor: none (no GTSF1)

Row | Sequence | pre-steady-state target cleavage rate
25 | UCCUGGAUGUCGAUGCAUAGUAUUUAGUUA [g2:g17:cont:t1A] | 0.0067 ± 0.0017
26 | UCCUGGUACUGCUUGCAUAGUUUUUAGUUA | 0.00996 ± 0.0046
27 | UCCUGGAACAGCUAGCAUUGUAUUUAGUUA | 0.0074 ± 0.0021
28 | UCCUGGAUGAGCUUGCAUAGUAGUUUAGUUA | 0.0138 ± 0.0039
29 | UCCUGGAUGUCGAUGCAAAGUAUUUAGUUA | 0.0036 ± 0.0027
30 | UCCUCGUACUGCUUGCAUAGUAUUUAGUUA | 0.00745 ± 0.0024
31 | UCCUGGAACAGCUUGCAUAGUAUUUAGUUU [g2:g23:cont:t1U] | 0.0155 ± 0.0044
32 | UCCUCCUACAGUCUUGCAUAGUAUUUAGUUA | 0.00736 ± 0.0023
33 | UCCUCCUAGUCCUUGCAUAGUAUUUAGUUA | 0.00692 ± 0.0015
34 | UCCUGGUACAGCUUGCAAAGUUUUUAGUUA | 0.00339 ± 0.0029
35 | UCCUGGAUGAGCAAGCAUAGUAUUUAGUAA | 0.00443 ± 0.0027
36 | UCCUCCUACAGCUUGCAUAGUAUUUUCUAA | 0.00357 ± 0.0031
37 | UCCUGGUACUGCUUGCAUAGUAUUUUGUUA | 0.00457 ± 0.0034
38 | UCCUGGAUCAGCUAGCAUAGUUUUUAGUUA | 0.00382 ± 0.0025
39 | UCCUCCUACAGCUUGCAUAGUCAUUUAGUUA | 0.00422 ± 0.0022
40 | UCCUGGAUGUCGAAGCAUAGUAUUUUGUUA | 0.00241 ± 0.0023
41 | UCCUGCUACUGGUUGCAUAGUAUUUAGUUA | 0.0113 ± 0.0029
